Screens deposited in PubChem by National Center for Advancing Translational Sciences (NCATS).
Sampled rows, rich in hits. Any-hit rate of the full collection: about 19%.
Shiga inhibitor: A qHTS for Small Molecule Inhibitors of Shiga Toxin. Vero cells, Shiga toxin protein synthesis inhibition reporter. inhibition, % at 38.7 µM. hit rate 9.2% among 290,000. AID 2315, 2010; in the data active = inhibition mostly above about 28%, no sharp cut-off; inactive = mostly below about 43%
Pf growth 96h: Primary qHTS for delayed death inhibitors of the malarial parasite plastid, 96 hour incubation; P. falciparum luciferase reporter growth, 96 h; Potency, µM (doses to about 28.7 µM), actives largely listed as inhibitors; hit rate 6.9% among 320,000; AID 504834, 2011
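Erythrocytes infected with luciferase-expressing P. falciparum were dispensed at 2% hematocrit and 0.05% parasitemia (final), then incubated with compounds 96 hours at 37 C in 5% CO2. Luminescence after detection reagent addition reported growth.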
CHX counter: Cycloheximide Counterscreen for Small Molecule Inhibitors of Shiga Toxin; cell reporter, cycloheximide protein synthesis inhibition counterscreen; max response, %; hit rate 12% among 300,000; in the data active = max response mostly above about 13%, no sharp cut-off; inactive = mostly below about 14%; also: read at 38.3 µM for the half of the compounds with a filed dose
SARS PLP yeast: qHTS of Yeast-based Assay for SARS-CoV PLP | S. cerevisiae expressing SARS-CoV PLpro, growth rescue | hit rate 0.19% among 330,000 | Potency, µM (highest dose often 32.9 µM), most hits filed as activators | AID 485353, 2010; calls by dose curve; also: nearly all actives have a fitted effect of over 55% in size
Pf growth 48h: Primary qHTS for delayed death inhibitors of the malarial parasite plastid, 48 hour incubation; P. falciparum luciferase growth in erythrocytes, 48 h; Potency, µM (doses to about 28.7 µM), usual class: inhibitors; hit rate 5.9% among 310,000; AID 504832, 2011
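Read-out is firefly luciferase luminescence from an integrated reporter in P. falciparum, so falling signal marks reduced parasite growth. Infected erythrocytes were at 2% hematocrit and 0.1% parasitemia (final) in Albumax-supplemented RPMI 1640.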
AMA1-RON2 inh: qHTS for Inhibitors of AMA1-RON; Towards Development of Antimalarial Drug Lead: Primary Screen | AlphaScreen AMA1-biotinylated RON2 peptide binding | hit rate 0.2% among 360,000 | Plasmodium falciparum AMA1 (3D7) - RON2 peptide interaction | Potency, µM (highest dose often 58.2 µM), hits mostly inhibitors; also: nearly all actives have a fitted effect of over 45% in size
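AMA1 (3D7) with his tag at 25 nM final met compounds first, then biotinylated RON2 peptide at 25 nM; detection used donor plus acceptor beads, 10 µg/mL apiece, read by AlphaScreen after 30 min at room temperature.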
Large screens that a line does not name were inactive; ! = not confirmed by another sample. Unless noted, calls follow the shape of the dose curve; as a rule, active = well fitted curve in the direction sought with a large enough effect; inconclusive = small, poorly fitted or top-dose-only effect, or another doubt; inactive = no such curve, though single readings can be large; an effect the other way counts as inactive or inconclusive.

COc1c(Cl)cccc1-c1cn2ccc(C)cc2n1	Shiga inhibitor 80.6, CHX counter 42.0
O=C(Nc1cccc(S(=O)(=O)N2CCCCC2)c1)C1CC(=O)N(c2ccc3c(c2)OCCO3)C1 (stereo not drawn)	Pf growth 96h inconclusive, Pf growth 48h inconclusive
COc1cccc2c1C(=O)CC1C2CCC2CC(=O)CCC21C (stereo not drawn)	none (no result: Shiga inhibitor, Pf growth 96h, CHX counter, SARS PLP yeast, Pf growth 48h)
Cc1cc(=O)oc2cc(OCC(=O)N3CCN(C(=O)C4COc5ccccc5O4)CC3)ccc12 (stereo not drawn)	Pf growth 96h 13µM, Pf growth 48h inconclusive
CC(=O)c1cc(-c2ccc(F)cc2)n(CCC(=O)Nc2cccc(C)n2)c1C	none
O=C(CN1CCN(S(=O)(=O)N2CCOCC2)CC1)Nc1cc(Cl)ccc1Cl	none
CCOC(=O)Cn1nc(-c2ccc(Cl)cc2)cc1N	Shiga inhibitor 92, Pf growth 96h inconclusive, CHX counter 38
O=C(Nc1ccccc1F)c1ccc(-c2cccc([N+](=O)[O-])c2)o1	Shiga inhibitor 63.4, Pf growth 96h inconclusive, CHX counter 22.1
CCOC(=O)c1ccc2nc(NC(=O)C(C)C)sc2c1	Shiga inhibitor 59.2, CHX counter 43.5
COc1cc(SC)ccc1C(=O)NC(C)C	none
COc1cc(C(CCN2CCN(c3ccccc3)CC2)c2c(OC)cc(OC)c3c(C)cc(=O)oc23)cc(OC)c1OC (stereo not drawn)	Pf growth 96h 3.7µM, Pf growth 48h 2.62µM, AMA1-RON2 inh inconclusive
CCOC(=O)c1c(C)nc2sc3c(=O)n(-c4ccc(C(C)=O)cc4)nnc3c2c1-c1ccc(OC)cc1	Pf growth 48h inconclusive
COc1ccc(OC)c(N/C=C/C(=O)c2ccccc2)c1	Pf growth 96h inconclusive, Pf growth 48h inconclusive
CC(=O)Nc1sc2c(c1C(N)=O)CCC2	none
Cc1cc(OCC(=O)OCC(=O)NCc2ccco2)ccc1Cl	Pf growth 48h inconclusive (no result: Shiga inhibitor, CHX counter)
Cc1cc(C(=O)CSc2cccc[n+]2[O-])c(C)n1-c1ccccc1	Shiga inhibitor 85, CHX counter 47
Cc1nc2ccccc2n1CCCOc1ccccc1	Shiga inhibitor 47, Pf growth 96h inconclusive, CHX counter 21
O=C(CSc1ccccc1)N(c1ccc(Br)cc1)c1nccs1	none
CCOc1ccc(C(=O)Cn2cnc3ccccc3c2=O)cc1	Shiga inhibitor 117, CHX counter 57
Cc1csc(NC(=O)/C=C/c2ccco2)n1	Shiga inhibitor 35, CHX counter 25
COc1ccc(S(=O)(=O)N[C@@H](C)C(=O)OCC(=O)Nc2cc3oc4ccccc4c3cc2OC)cc1	Shiga inhibitor 103, CHX counter 15
Cc1ccc(S(=O)(=O)N(C)CCCC(=O)n2nc(C)cc2C)cc1	none
O=C(/C=C/c1ccc(-c2ccc(F)cc2)o1)N1CCCC1	Shiga inhibitor 64, CHX counter 39
O=C(/C=C\Nc1ccccc1Br)c1ccc2c(c1)OCO2	Pf growth 96h inconclusive, AMA1-RON2 inh inconclusive
CCOC(=O)N1CCN(C(=O)CSc2ccc(C(=O)OC)cc2[N+](=O)[O-])CC1	Pf growth 96h 4.7µM
CSc1cccc(NC(=O)c2cnccn2)c1	CHX counter 30.7 (no result: Pf growth 96h)
CCOc1ccc(NC(c2ccccn2)c2oc(CO)cc(=O)c2O)cc1 (stereo not drawn)	Shiga inhibitor 81.3, Pf growth 96h inconclusive, CHX counter 45.9
O=c1o[nH]c(-c2ccccc2)c1-c1ccccc1	none (no result: Shiga inhibitor, Pf growth 96h, CHX counter, SARS PLP yeast, Pf growth 48h)
O=C(Nc1ccc2c(c1)OCO2)c1cccc(F)c1	Shiga inhibitor 75, CHX counter 34 (no result: Pf growth 96h, SARS PLP yeast)
CC1CN(CC(=O)Nc2cc(S(=O)(=O)N3CCCC3)ccc2Cl)CC(C)O1 (stereo not drawn)	Pf growth 96h inconclusive
O=C(NC(Nc1ncccn1)C(=O)c1ccccc1)c1ccccc1 (stereo not drawn)	none
O=S(=O)(Nc1ccon1)c1ccc(F)c(F)c1	Pf growth 96h inconclusive
O=C(c1cccs1)N(Cc1ccco1)C1CCS(=O)(=O)C1 (stereo not drawn)	Pf growth 96h 5.2µM
COc1ccc(OCc2nnc(SCC(=O)N(C)Cc3ccccc3)n2N)cc1	none
O=C(NCCc1ccccc1)NC1CCCCC1	Shiga inhibitor 52, CHX counter 39, SARS PLP yeast inconclusive
Cn1cnnc1SC1c2cccc3cccc(c23)C1NS(=O)(=O)c1ccc(Cl)cc1 (stereo not drawn)	Pf growth 96h inconclusive, SARS PLP yeast inconclusive, Pf growth 48h inconclusive
Cc1ccccc1Oc1cc(NC(=O)Cn2cnc([N+](=O)[O-])c2)cc([N+](=O)[O-])c1	Pf growth 96h inconclusive, Pf growth 48h 10.4µM
O=C(Nc1cc2c(cc1Cl)OCCO2)c1ccco1	Shiga inhibitor 93, CHX counter 28
O=C(c1cn(-c2ccc(Cl)c(Cl)c2)nn1)C1CC1	Shiga inhibitor 51, CHX counter 37
CC(C)(C)c1ccc(OCC(=O)N(c2ccccn2)C2CCCCC2)cc1	Pf growth 96h inconclusive, Pf growth 48h inconclusive
Cc1ccc(N=C2SC(C(=O)NCCc3ccccc3)CC(=O)N2C)cc1C (stereo not drawn)	none
CC(C)n1c(-c2ccc(N(C)C)cc2)nc2ccccc21	Shiga inhibitor 114, CHX counter 29, AMA1-RON2 inh inconclusive
CC[C@H]1C(O)C[C@H]2CCN3C(=O)CCC[C@H]1[C@H]23 (stereo partly drawn)	none (no result: Pf growth 96h, Pf growth 48h)
CC(=O)c1ccc(N=Nc2ccc(N)cc2)cc1	Shiga inhibitor 56, CHX counter 28, AMA1-RON2 inh inconclusive
CCOC(=O)/C(C#N)=C\c1cc(C)n(-c2ccccc2)c1C	Shiga inhibitor 82.1, CHX counter 55.1
COc1ccc(-c2cc(C(=O)N3CCCC3)no2)cc1	Shiga inhibitor 74, CHX counter 25
Cc1ccc(C(=O)O/N=C(\N)c2ccccn2)cc1C	none
COCCCNC(=O)c1ccc(N(C)S(=O)(=O)c2ccc(OC)cc2)cc1	none
COc1cccc(/C=N/NC(=O)NC23CC4CC(CC(C4)C2)C3)c1O	none (no result: Shiga inhibitor, Pf growth 96h, CHX counter, SARS PLP yeast, Pf growth 48h)
